In PubChem BioAssay:

Tested on: Neuregulin-1 EGF-like domain
Assay: small molecules binding NRG1 EGF domain – biochemical, small-molecule microarray, 635 nm fluorescence, primary screen (AID 1081);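 also: binding of the protein to compounds printed on small-molecule microarray slides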
Conditions: higher = more signal

In order of falling composite z-score:
1. CCCCN1CC=CC23O[C@@H]4/C=C\CCC(C)OC(=O)C4[C@H]2C(=O)N(C(CO)C(C)C)[C@@H]3C1=O (stereo not given in full)  1.45
2. COc1ccc(NC(=O)O[C@H]2[C@H](OC(=O)Nc3ccccc3)[C@H](OC(=O)Nc3ccccc3)[C@@H](OC)O[C@@H]2CO)cc1  1.25
3. O=C1OCC=C[C@H]2OC34C=CCN(Cc5ccccc5)C(=O)[C@H]3N(CCCCCCO)C(=O)[C@@H]4[C@@H]12 (stereo not given in full)  1.12
4. COc1ccc(CN(C2=CC[C@@]3(C(N)=O)C(=O)C(Cl)=C(Cl)C(=O)[C@@]3(C#N)C2)S(=O)(=O)c2ccc(Br)cc2)cc1  1.11
5. [N-]=[N+]=NCc1ccccc1C[C@@]1(C(=O)NCc2ccccc2)N=C(c2ccc(OCCCO)cc2)O[C@@H]1c1ccccc1N=[N+]=[N-]  1.1
6. [N-]=[N+]=NCc1ccccc1C[C@@]1(C(=O)N2CCOCC2)N=C(c2ccc(OCCCO)cc2)O[C@@H]1c1ccccc1  1.1
7. COCCOC(=O)N1C(=O)[C@@]2(c3cc(C#CC4(O)CCCCCC4)ccc31)[C@H](c1ccc(O)cc1)N1[C@H](c3ccccc3)[C@H](c3ccccc3)OC(=O)[C@H]1[C@@H]2C(=O)NC[C@H](O)c1ccccc1  1.02
8. COCCOC(=O)N1C(=O)[C@@]2(c3ccccc31)[C@H](C(=O)N1CCN(c3ncccn3)CC1)[C@H]1C(=O)O[C@H](c3ccccc3)[C@H](c3ccccc3)N1[C@@H]2c1ccc(O)cc1  0.335
9. COc1ccc(-c2nc(-c3ccccc3)c3c(c2C)CO[Si]3(C(C)C)C(C)C)cn1  -0.196
10. CCCCO[C@H]1C[C@H]2C(I)=C[C@@H]1C(=O)[C@]21CO1  -0.44
